Test results reported in PubChem BioAssay (EPA / NIEHS).
A structure can be active in one record and inactive in another. Active and inactive are the calls of the source. The calls were made as follows: active = hit-call score of the fitted dose curve at least 0.9, where 1 is the maximum; inactive = score below 0.9.

What was measured:
[1] = read-out: Plasminogen activator inhibitor-1 (PAI1), SERPINE1 (gene 5054); assay: BSK_KF3CT_PAI1: BioMAP Diversity Plus: KF3CT Assay for Plasminogen activator inhibitor-1 (PAI1) Biomarker Activity (AID 2284252); settings: primary human keratinocytes with fibroblasts
How it was run: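 PAI-1 levels quantified by ELISA after 24 h compound exposure of primary human skin keratinocytes co-cultured with fibroblasts. Activity is the gain relative to DMSO; cytotoxicity tracked in parallel cultures via SRB staining.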

[2] = read-out: Interleukin-8 (IL8), CXCL8 (gene 3576); assay: BSK_KF3CT_IL8: BioMAP Diversity Plus: KF3CT Assay for Interleukin-8 (IL8) Biomarker Activity (AID 2284254); settings: primary human keratinocytes with fibroblasts
How it was run: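 Chemicals were added to co-cultured human keratinocytes and foreskin fibroblasts, incubated 24 h, then IL-8 was quantified by ELISA. Cytotoxicity was tracked by sulforhodamine B total-protein staining in parallel cultures.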

[3] = read-out: Macrophage Inflammatory Protein-1 Alpha (MIP1a), CCL3 (gene 6348); assay: BSK_IMphg_MIP1a: BioMAP Diversity Plus: IMphg Assay for Macrophage Inflammatory Protein-1 Alpha (MIP1a) Biomarker Activity (AID 2284255); settings: primary human endothelial cells with macrophages
How it was run: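 MIP-1a protein levels were quantified by ELISA after 24 h treatment of human endothelial cell–macrophage co-cultures, compared with DMSO. Parallel cultures were fixed with TCA and stained with 0.1% SRB to gauge overt cytotoxicity.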

[4] = read-out: Plasminogen activator inhibitor-1 (PAI1), SERPINE1 (gene 5054); assay: BSK_MyoF_PAI1: BioMAP Diversity Plus: MyoF Assay for Plasminogen activator inhibitor-1 (PAI1) Biomarker Activity (AID 2284256); settings: primary human lung fibroblasts
How it was run: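 Primary human lung fibroblasts are dosed and incubated 24 h. PAI-1 is then measured by ELISA, while parallel cultures undergo SRB staining for overt cytotoxicity. Increases over DMSO define activity.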

CD69, CD69 (gene 969) = assay: BSK_IMphg_CD69: BioMAP Diversity Plus: IMphg Assay for CD69 Biomarker Activity (AID 2284257); settings: primary human endothelial cells with macrophages
How it was run: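 Readout is ELISA for CD69 in primary human venular endothelial cell/macrophage co-culture, taken at 24 h post-dosing. SRB staining of parallel cultures gauged overt cytotoxicity; signal increase versus DMSO defined activity.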

[5] = read-out: Eotaxin 3, CCL26 (gene 10344); assay: BSK_BF4T_Eotaxin3: BioMAP Diversity Plus: BF4T Assay for Eotaxin 3 Biomarker Activity (AID 2284258); settings: primary human bronchial epithelial cells with fibroblasts
How it was run: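 ELISA measurement of Eotaxin-3 after 24 h chemical exposure in a bronchial epithelial/dermal fibroblast co-culture, with DMSO as baseline. Parallel SRB staining (0.1% SRB after 10% TCA fixation, 560 nm) flagged overt cytotoxicity.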

[6] = read-out: Monocyte Chemoattractant Protein-1 (MCP1), CCL2 (gene 6347); assay: BSK_BF4T_MCP1: BioMAP Diversity Plus: BF4T Assay for Monocyte Chemoattractant Protein-1 (MCP1) Biomarker Activity (AID 2284259); settings: primary human bronchial epithelial cells with fibroblasts
How it was run: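 MCP-1 ELISA readout taken 24 h after dosing in the BF4T system (bronchial epithelial cells plus dermal fibroblasts). Parallel SRB total-protein staining flagged cytotoxicity; DMSO served as baseline, positive fitting direction.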

[7] = read-out: Intercellular Adhesion Molecule 1 (ICAM1), ICAM1 (gene 3383); assay: BSK_BF4T_ICAM1: BioMAP Diversity Plus: BF4T Assay for Intercellular Adhesion Molecule 1 (ICAM1) Biomarker Activity (AID 2284260); settings: primary human bronchial epithelial cells with fibroblasts
How it was run: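 ICAM-1 levels measured by ELISA after 24 h chemical treatment of bronchial epithelial cell/dermal fibroblast co-cultures, read against DMSO baseline. Overt cytotoxicity checked in parallel cultures by sulforhodamine B staining.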

[8] = read-out: Interleukin-8 (IL8), CXCL8 (gene 3576); assay: BSK_MyoF_IL8: BioMAP Diversity Plus: MyoF Assay for Interleukin-8 (IL8) Biomarker Activity (AID 2284261); settings: primary human lung fibroblasts
How it was run: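 IL-8 levels were measured by ELISA in human lung fibroblasts harvested 24 h after compound addition. Responses were analysed as gain of signal over the DMSO baseline.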

CD90, THY1 (gene 7070) = assay: BSK_BF4T_CD90: BioMAP Diversity Plus: BF4T Assay for CD90 Biomarker Activity (AID 2284262); settings: primary human bronchial epithelial cells with fibroblasts
How it was run: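 CD90 levels by ELISA after 24 h treatment of human bronchial epithelial cell/dermal fibroblast cultures, analysed versus DMSO. Overt cytotoxicity checked in parallel cultures by sulforhodamine B staining.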

[9] = read-out: Interleukin-8 (IL8), CXCL8 (gene 3576); assay: BSK_BF4T_IL8: BioMAP Diversity Plus: BF4T Assay for Interleukin-8 (IL8) Biomarker Activity (AID 2284263); settings: primary human bronchial epithelial cells with fibroblasts
How it was run: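 Human bronchial epithelial cells with dermal fibroblasts co-culture; IL-8 measured by ELISA 24 hours after dosing, fitted vs DMSO. Cytotoxicity tracked in parallel cultures by SRB total-protein staining.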

[10] = read-out: Interleukin-1 alpha (IL1a), IL1A (gene 3552); assay: BSK_BF4T_IL1a: BioMAP Diversity Plus: BF4T Assay for Interleukin-1 alpha (IL1a) Biomarker Activity (AID 2284264); settings: primary human bronchial epithelial cells with fibroblasts
How it was run: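 ELISA read-out of IL-1α from bronchial epithelial cell/dermal fibroblast co-cultures 24 h after compound addition. Increases scored against DMSO negative control. Cytotoxicity monitored by sulforhodamine B staining of parallel cultures.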

Decorin, DCN (gene 1634) = assay: BSK_MyoF_Decorin: BioMAP Diversity Plus: MyoF Assay for Decorin Biomarker Activity (AID 2284265); settings: primary human lung fibroblasts
How it was run: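 Compound is added to lung fibroblast cultures; cells incubate 24 h; decorin is then measured by ELISA; the response is analysed upward against DMSO controls.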

KRT18 (gene 3875) = assay: BSK_BF4T_Keratin818: BioMAP Diversity Plus: BF4T Assay for Keratin 818 Biomarker Activity (AID 2284266); settings: primary human bronchial epithelial cells with fibroblasts
How it was run: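 Keratin 8/18 levels quantified by ELISA after 24 h chemical treatment of bronchial epithelial cell/dermal fibroblast co-cultures, fitted in positive direction relative to DMSO. Parallel SRB staining tracks overt cytotoxicity.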

[11] = read-out: Matrix Metallopeptidase 1 (MMP1), MMP1 (gene 4312); assay: BSK_MyoF_MMP1: BioMAP Diversity Plus: MyoF Assay for Matrix Metallopeptidase 1 (MMP1) Biomarker Activity (AID 2284268); settings: primary human lung fibroblasts
How it was run: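 Lung fibroblast cultures were dosed with test chemicals and, after 24 h, MMP1 levels were measured by ELISA; responses were referenced to DMSO and analysed for increases.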

[12] = read-out: TIMP metallopeptidase inhibitor 1 (TIMP1), TIMP1 (gene 7076); assay: BSK_MyoF_TIMP1: BioMAP Diversity Plus: MyoF Assay for TIMP metallopeptidase inhibitor 1 (TIMP1) Biomarker Activity (AID 2284269); settings: primary human lung fibroblasts
How it was run: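 Primary human lung fibroblasts, MyoF multiplex system; chemical exposure 24 h; TIMP-1 by ELISA; positive fitting direction vs DMSO control.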

[13] = BSK_MyoF_SRB: Viability Assessment in the BioMAP Diversity Plus: MyoF Assay (AID 2284267); settings: primary human lung fibroblasts;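 also: total protein by SRB absorbance in parallel cultures as cytotoxicity measure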
How it was run: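 Cytotoxicity read-out: after 10% TCA fixation, parallel human lung fibroblast cultures were stained with 0.1% SRB at 24 h post-dosing and read at 560 nm; DMSO served as baseline.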

[14] = read-out: Matrix Metallopeptidase 1 (MMP1), MMP1 (gene 4312); assay: BSK_BF4T_MMP1: BioMAP Diversity Plus: BF4T Assay for Matrix Metallopeptidase 1 (MMP1) Biomarker Activity (AID 2284270); settings: primary human bronchial epithelial cells with fibroblasts
How it was run: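 MMP-1 quantified by ELISA in primary human bronchial epithelial/dermal fibroblast co-cultures, 24 hours post-dosing, with DMSO as baseline; parallel sulforhodamine B staining (560 nm) tracks overt cytotoxicity.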

Measured: AC50

FC(F)(F)C(F)(F)C(F)(F)C(F)(F)C(F)(F)C(F)(F)CCS
inactive: [1] | [2] | [3] | [4] | CD69, CD69 (gene 969) | [5] | [6] | [7] | [8] | CD90, THY1 (gene 7070) | [9] | [10] | Decorin, DCN (gene 1634) | KRT18 (gene 3875) | [11] | [12]
active: [4] 0.0795 µM | [10] 10.9 µM

O=C(O)C(F)(F)C(F)(F)C(F)(F)F
not listed: [9] | [14]
inactive: all other assays above

CS(C)(=O)=O
inactive: [4] | [8] | Decorin, DCN (gene 1634) | [13] | [11] | [12]

C=CC(F)(F)C(F)(F)C(F)(F)C(F)(F)C(F)(F)C(F)(F)C(F)(F)C(F)(F)C=C
not listed: [9] | [13] | [14]
inactive: all other assays above

FC(F)(F)C(F)(F)C(F)(F)N(C(F)(F)C(F)(F)C(F)(F)F)C(F)(F)C(F)(F)C(F)(F)F
inactive: [1] | [2] | [3] | [4] | CD69, CD69 (gene 969) | [5] | [6] | [7] | [8] | CD90, THY1 (gene 7070) | [9] | [10] | Decorin, DCN (gene 1634) | KRT18 (gene 3875) | [13] | [11] | [12]
active: CD69, CD69 (gene 969) 1.09 µM

FC(F)(F)C(F)(F)C(F)(F)C(F)(F)C(F)(F)C(F)(F)C(F)(F)C(F)(F)F
not listed: [9] | [13]
inactive: all other assays above

CCc1c(Br)c(Br)c(Br)c(Br)c1Br
active: [11] 13.2 µM
inactive: [4] | [8] | Decorin, DCN (gene 1634) | [13] | [12]

C#C[C@]1(O)CC[C@H]2[C@@H]3CCc4cc(OC)ccc4[C@H]3CC[C@@]21C
active: [11] 20 µM
inactive: [4] | [8] | Decorin, DCN (gene 1634) | [12]

CCc1ccc(C(c2ccc(CC)cc2)C(Cl)Cl)cc1
inactive: Decorin, DCN (gene 1634) | [12]
active: [4] 31.1 µM | [8] 7.95 µM | [11] 8.65 µM

C=CC/C=C/C/C=C/C/C=C/C
active: [4] 0.016 µM
inactive: [8] | Decorin, DCN (gene 1634) | [11] | [12]

CCCCCCC(C)OC(=O)CCCCC(=O)OC(C)CCCCCC (stereo not drawn)
inactive: [4] | [8] | Decorin, DCN (gene 1634) | [13] | [11] | [12]

CCCCCCCOC(=O)c1ccccc1C(=O)OCCCCCCC
inactive: [4] | [8] | Decorin, DCN (gene 1634) | [13] | [11] | [12]

O=C(O)C(F)(OC(F)(F)C(F)(OC(F)(F)C(F)(OC(F)(F)C(F)(F)C(F)(F)F)C(F)(F)F)C(F)(F)F)C(F)(F)F (stereo not drawn)
not listed: [9] | [13] | [14]
inactive: all other assays above

Nc1ccc([N+](=O)[O-])cc1O
inactive: [4] | [8] | Decorin, DCN (gene 1634) | [11] | [12]

O=C(O)C(F)(F)C(F)(F)C(F)F
active: Decorin, DCN (gene 1634) 30 µM
inactive: [1] | [2] | [3] | [4] | CD69, CD69 (gene 969) | [5] | [6] | [7] | [8] | CD90, THY1 (gene 7070) | [9] | [10] | Decorin, DCN (gene 1634) | KRT18 (gene 3875) | [13] | [11] | [12]

C=C(C)C(=O)OCC(F)(F)C(F)(F)C(F)(F)C(F)(F)C(F)(F)C(F)(F)C(F)(F)F
not listed: [9] | [14]
inactive: all other assays above

FC(F)(F)C(F)(F)C(F)(F)C(F)(F)CCI
active: [6] 7.18 µM | [8] 5.95 µM
inactive: [1] | [2] | [3] | [4] | CD69, CD69 (gene 969) | [5] | [6] | [7] | [8] | CD90, THY1 (gene 7070) | [9] | [10] | Decorin, DCN (gene 1634) | KRT18 (gene 3875) | [13] | [11] | [12] | [14]

C=CC(=O)OCC(F)(F)C(F)(F)C(F)(F)C(F)(F)C(F)(F)C(F)(F)C(F)(F)F
not listed: [9]
inactive: all other assays above
